Experimental data as given in the supplement of paper PMC6518042.
Values without a mark were called inactive.

The compounds below were run on Pectobacterium parmentieri SCC3193 (assay: DuctApe activity index (growth/respiration on compound as sole nutrient source, blank-subtracted) (activity index (0-3)); higher = stronger utilization of the compound, active = 3 or more). Conditions: nutrient role (plate category): carbon.
Procedure: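 Biolog Phenotype Microarray plates PM1, PM2A (carbon), PM3 (nitrogen) and PM4 (phosphorus/sulfur) inoculated with P. parmentieri SCC3193 in M9-C minimal salts medium with Biolog dye A, and read in the OmniLog for 46 h. Each well was tested in triplicate and the experiment was run twice. DuctApe computed a blank-subtracted activity index (AV, 0-3) from the mean curves; growth is positive at AV >= 3 and negative at AV <= 2.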
Compound `NCC(=O)N1CCC[C@H]1C(=O)O` has a DuctApe activity index of 0.
With `OCC1(O)OC[C@@H](O)[C@@H](O)[C@H]1O` (stereo partly drawn) [D-Psicose] the DuctApe activity index was 3 (active).
Work on `OCC1(O)OC[C@@H](O)[C@H](O)[C@@H]1O` (stereo partly drawn) [D-Tagatose] yielded a DuctApe activity index of 0.
`O=C(O)CC(CC(=O)O)C(=O)O` [Tricarballylic acid] showed a DuctApe activity index of 0.
Work on `CCCCCCCC/C=C\CCCCCCCC(=O)OCCOCC(OCCO)C1OCC(OCCO)C1OCCO` (stereo not drawn) [Tween 80] yielded a DuctApe activity index of 0.
In the case of `O=C(O)[C@H]1OC(O)[C@H](O)[C@@H](O)[C@H]1O` (stereo partly drawn) [D-Galacturonic acid], the DuctApe activity index is reported as 3 (active).
For `OCC1OC(O)(CO)C(O)C1O` [D-Fructose], the DuctApe activity index was 3 (active).
For `OC[C@H](O)C(O)[C@@H](O)CO` [L-Arabitol], the DuctApe activity index was 0.
In the case of `CC(=O)N[C@@H](CO)[C@@H](O)[C@H](O)[C@H](O)CO` [N-Acetyl-D-Glucosaminitol], the DuctApe activity index is reported as 0.
`O=C(O)[C@]1(O)C[C@@H](O)[C@@H](O)[C@H](O)C1` [Quinic acid] was tested, and the DuctApe activity index was 0.
In the case of `O=C(CO)[C@@H](O)[C@H](O)[C@H](O)CO[C@H]1O[C@H](CO)[C@@H](O)[C@H](O)[C@H]1O` [Palatinose], the DuctApe activity index is reported as 0.
`O=C(O)[C@H](O)[C@@H](O)[C@H](O)[C@H](O)CO[C@H]1O[C@H](CO)[C@H](O)[C@H](O)[C@H]1O` [Melibionic acid] showed a DuctApe activity index of 0.
For `C[C@H](O)[C@@H](N)C(=O)O` [D-Threonine], the DuctApe activity index was 0.
In the case of `O=C1O[C@H]([C@@H](O)CO)[C@@H](O)[C@@H]1O` [L-Galactonic acid-g-Lactone], the DuctApe activity index is reported as 3 (active).
Compound `O=CC(=O)O` [Glyoxylic acid] has a DuctApe activity index of 0.
In the case of `OC[C@H]1O[C@@](CO)(O[C@H]2O[C@H](CO)[C@@H](O)[C@H](O)[C@H]2O)[C@@H](O)[C@@H]1O` [Sucrose], the DuctApe activity index is reported as 3 (active).
With `O=C(O)[C@@H](O)[C@@H](O)[C@H](O)[C@@H](O)C(=O)O` [D-Saccharic acid] the DuctApe activity index was 3 (active).
With `OC[C@H]1O[C@H](O[C@H]2[C@H](O)[C@@H](O)[C@@H](O[C@H]3[C@H](O)[C@@H](O)[C@@H](O)O[C@@H]3CO)O[C@@H]2CO)[C@H](O)[C@@H](O)[C@@H]1O` [Maltotriose] the DuctApe activity index was 3 (active).
`O=C[C@H](O)[C@@H](O)[C@H](O)[C@H](O)CO[C@@H]1O[C@H](CO)[C@@H](O)[C@H](O)[C@H]1O` [Gentiobiose] was tested, and the DuctApe activity index was 3 (active).
With `OC[C@@]12OC[C@@H](O1)[C@@H](O)[C@@H](O)[C@@H]2O` [Sedoheptulosan] the DuctApe activity index was 0.
`CO[C@@H]1O[C@H](CO)[C@@H](O)[C@H](O)[C@H]1O` [b-Methyl-D-Glucoside] was tested, and the DuctApe activity index was 3 (active).

Same assay, conditions: nutrient role (plate category): nitrogen
In the case of `O=c1[nH]c(=O)c2nc[nH]c2[nH]1` [Xanthine], the DuctApe activity index is reported as 3 (active).
`CCCCCN` [N-Amylamine] showed a DuctApe activity index of 0.
For `C[C@H](N)C(=O)N[C@@H](Cc1cnc[nH]1)C(=O)O`, the DuctApe activity index was 0.
With `N[C@H]1C(O)O[C@H](CO)[C@H](O)[C@@H]1O` (stereo partly drawn) [D-Galactosamine] the DuctApe activity index was 0.
For `Oc1nc(O)c2nc(O)[nH]c2n1` [Uric acid], the DuctApe activity index was 0.
`NCCCCCC(=O)O` [e-Amino-N-Caproic acid] gave a DuctApe activity index of 0.
`NO` [Hydroxylamine] gave a DuctApe activity index of 0.

Same assay, conditions: nutrient role (plate category): phosphate & sulphur
`NC(CCSCC(N)C(=O)O)C(=O)O` (stereo not drawn) [Cystathionine] was tested, and the DuctApe activity index was 1.
Compound `O=c1ccn([C@@H]2O[C@H](CO)[C@@H](OP(=O)(O)O)[C@H]2O)c(=O)[nH]1` [Uridine 3`-Monophosphate] has a DuctApe activity index of 2.
`CSCCC(NC(C)=O)C(=O)O` (racemic) [N-Acetyl-D,L-Methionine] gave a DuctApe activity index of 2.
`N[C@@H](CCC(=O)N[C@@H](CS)C(=O)NCC(=O)O)C(=O)O` [Glutathione] was tested, and the DuctApe activity index was 1.
`O=S(=O)(O)O` [Sulfate] was tested, and the DuctApe activity index was 1.
In the case of `NC(Cc1ccc(OP(=O)(O)O)cc1)C(=O)O` (stereo in doubt) [O-Phospho-D-Tyrosine], the DuctApe activity index is reported as 2.
Compound `O=P1(O)OP(=O)(O)OP(=O)(O)O1` [Trimetaphosphate] has a DuctApe activity index of 2.
`NC(=O)CCCCC1CCSS1` (racemic) [DL-Lipoamide] was tested, and the DuctApe activity index was 1.
Compound `N[C@@H](COP(=O)(O)O)C(=O)O` [O-Phospho-L-Serine] has a DuctApe activity index of 2.
In the case of `CC(=O)N[C@@H](CS)C(=O)O` [N-Acetyl-L-Cysteine], the DuctApe activity index is reported as 1.
